Results: PubChem BioAssay (Tox21)
Results filed as inconclusive are left out. Calls of active or inactive are those of the source. Calls come from the whole dose curve; as a rule, active = well fitted curve in the direction sought with a large enough effect in the repeat runs; inconclusive = weak or mixed curves; inactive = no such curve, though single readings can be large; an effect the other way counts as inactive or inconclusive.

Columns and labels:
[1] = A CellTox Green Cytotoxicity Assay to monitor cytotoxicity in HEK293 cells - 32 hour (AID 1224881); note: nearly all actives have a fitted effect of over 40% in size; note: potency is the fitted concentration of half-maximal effect
Outline: (§1)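 Fluorescence from a DNA-binding dye excluded by viable cells was measured repeatedly in the same HEK293 wells (600 cells/well) during continuous compound exposure at 37 C. Each assay gives one read point: 0, 8, 16, 24, 32 or 40 h.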

[2] = A CellTox Green Cytotoxicity Assay to monitor cytotoxicity in HepG2 cells - 0 hour (AID 1224882); note: nearly all actives have a fitted effect of over 35% in size
Outline: (§2)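 Real-time cytotoxicity: fluorescence of a cell-impermeant cyanine dye binding DNA of dead HepG2 cells, measured repeatedly (0–40 h) during compound exposure at 37 C. Cells seeded 600/well with reagent, dosed after 5 h.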

[3] = A CellTox Green Cytotoxicity Assay to monitor cytotoxicity in HepG2 cells - 32 hour (AID 1224883); note: nearly all actives have a fitted effect of over 50% in size; note: potency is the fitted concentration of half-maximal effect
Outline: as §2

[4] = A CellTox Green Cytotoxicity Assay to monitor cytotoxicity in HEK293 cells - 8 hour (AID 1224884); note: nearly all actives have a fitted effect of over 35% in size; note: potency is the fitted concentration of half-maximal effect
Outline: as §1

[5] = qHTS RealTime-Glo MT Cell Viability Assay in HepG2 cells - 16 hour (AID 1224885); note: nearly all actives have a fitted effect of over 50% in size
Outline: (§3)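 Cells + NanoLuc/prosubstrate dispensed (600 cells/well) → 5 h at 37 C/5% CO2 → compounds in DMSO transferred → 40 h incubation at 37 C, luminescence read at 0, 8, 16, 24, 32, 40 h.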

[6] = qHTS RealTime-Glo MT Cell Viability Assay in HEK293 cells - 24 hour (AID 1224886); note: top concentration of the series differs between compounds; nearly all actives have a fitted effect of over 50% in size
Outline: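 Tox21 10K qHTS, HEK293, 600 cells/well, RealTime-Glo reagent co-dispensed with cells; 5 h preincubation, compound by pintool, 37 C, luminescence at 0–40 h.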

[7] = qHTS RealTime-Glo MT Cell Viability Assay in HEK293 cells - 8 hour (AID 1224887); note: top concentration of the series differs between compounds; nearly all actives have a fitted effect of over 50% in size
Outline: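 Luminescence, which tracks viable cell number through reduction of the prosubstrate to a NanoLuc substrate, was read over continuous 37 C culture. Cells (600/well) were premixed with reagent and rested 5 h before 23 nL of compound in DMSO was pinned.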

[8] = A CellTox Green Cytotoxicity Assay to monitor cytotoxicity in HEK293 cells - 16 hour (AID 1224888); note: nearly all actives have a fitted effect of over 35% in size; note: potency is the fitted concentration of half-maximal effect
Outline: as §1

[9] = qHTS RealTime-Glo MT Cell Viability Assay in HepG2 cells - 0 hour (AID 1224889); note: nearly all actives have a fitted effect of over 50% in size; note: potency is the fitted concentration of half-maximal effect
Outline: as §3

[10] = A CellTox Green Cytotoxicity Assay to monitor cytotoxicity in HepG2 cells - 8 hour (AID 1224890); note: nearly all actives have a fitted effect of over 45% in size; note: potency is the fitted concentration of half-maximal effect
Outline: as §2

Measured: Potency

CC1C2CC(CC2C2CCCC(O)C2)C1(C)C (stereo not drawn)
active: [1] 49 µM | [3] 43.6 µM | [4] 43.6 µM | [8] 49 µM | [10] 43.6 µM
inactive: [2] | [5] | [6] | [7] | [9]

CC(CCc1ccc2c(c1)OCO2)NN (stereo not drawn)
inactive: [1] | [2] | [3] | [4] | [5] | [6] | [7] | [8] | [9] | [10]

CO/N=C1\CN(c2nc3c(cc2F)c(=O)c(C(=O)O)cn3C2CC2)CC1CN (stereo not drawn)
inactive: [1] | [2] | [3] | [4] | [5] | [6] | [7] | [8] | [9] | [10]

C=C(C)C(=O)OCCOC(=O)CC(C)=O
inactive: [1] | [2] | [3] | [4] | [5] | [6] | [7] | [8] | [9] | [10]

CCCCCCOC(=O)CCCCCCCC(=O)OCCCCCC
inactive: [1] | [2] | [3] | [4] | [5] | [6] | [7] | [8] | [9] | [10]

CCOC(=O)/C=C/C(=O)O
inactive: [1] | [2] | [3] | [4] | [5] | [6] | [7] | [8] | [9] | [10]

CC(C)CCCC(=O)O
inactive: [1] | [2] | [3] | [4] | [5] | [6] | [7] | [8] | [9] | [10]

COC(OC)(C(=O)c1ccccc1)c1ccccc1
inactive: [1] | [2] | [3] | [4] | [5] | [6] | [7] | [8] | [9] | [10]

CCCCOC(=O)CCS
inactive: [1] | [2] | [3] | [4] | [5] | [6] | [7] | [8] | [9] | [10]

O=C(O)c1ccc(CO)o1
inactive: [1] | [2] | [3] | [4] | [5] | [6] | [7] | [8] | [9] | [10]

O=C(O)C(Cc1cc(I)c(O)c(I)c1)c1ccccc1 (stereo not drawn)
inactive: [1] | [2] | [3] | [4] | [5] | [6] | [7] | [8] | [9] | [10]

CC(C)=CC=O
inactive: [1] | [2] | [3] | [4] | [5] | [6] | [7] | [8] | [9] | [10]

CCCCC(CC)CNCC(CC)CCCC (stereo not drawn)
inactive: [1] | [2] | [3] | [4] | [5] | [6] | [7] | [8] | [9] | [10]

CC(C)(CCl)c1ccccc1
inactive: [1] | [2] | [3] | [4] | [5] | [6] | [7] | [8] | [9] | [10]

Cn1c(=O)c2c(ncn2CC(=O)O)n(C)c1=O
inactive: [1] | [2] | [3] | [4] | [5] | [6] | [7] | [8] | [9] | [10]

CCCOCCOCCO
inactive: [1] | [2] | [3] | [4] | [5] | [6] | [7] | [8] | [9] | [10]

CC(=O)Nc1ccc(N)cc1
inactive: [1] | [2] | [3] | [4] | [5] | [6] | [7] | [8] | [9] | [10]

Cc1ccnc2ccccc12
inactive: [1] | [2] | [3] | [4] | [5] | [6] | [7] | [8] | [9] | [10]

Cc1cnc(C)c(C)n1
inactive: [1] | [2] | [3] | [5] | [6] | [7] | [9] | [10]
active: [4] 51.3 µM

CCC(=O)OC/C=C/c1ccccc1
inactive: [1] | [2] | [3] | [4] | [5] | [6] | [8] | [9] | [10]

C[C@]12CCC(=O)C=C1C=C[C@@H]1[C@@H]2CC[C@@]2(C)[C@H]1CC[C@@]21CCC(=O)O1
active: [9] 7.56 µM
inactive: [1] | [2] | [3] | [4] | [5] | [6] | [7] | [8] | [10]

CO[C@H]1O[C@H](CO)[C@@H](O)[C@H](O)[C@H]1O
inactive: [1] | [2] | [3] | [4] | [5] | [6] | [7] | [8] | [9] | [10]
